Most compounds without a hit are left out; they make up all but 1.5% or so of the library.
Insulin prom inh: TRM-6 insulin promoter activity inhibition; AID 1273; 0.9% of 130,000 active; inhibition, % at 2 µM; TRM-6 cells (human fetal islet line), insulin promoter-eGFP reporter, imaging; reporter expression induced with tamoxifen;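 active means inhibition above the mean plus 3 SD, with well images judged a real hit on visual review, cut at about 60% in these data, passing the limit was not always enough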
Hsp70 act: switches on Hsp70 transcription | HeLa Hsp70 promoter luciferase reporter, luminescence; scaled: vehicle 0, proteasome-inhibitor control 100% | 0.04% of 200,000 active | activation, % at 10 µM;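 active means activation above the mean across all tested compounds plus 3 SD, cutoff set per campaign, cut at about 5.5% in these data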;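 further: 100% = MG132 at 30 µM as the positive control and 0% = DMSO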
S1P3 antag-1: antagonists of human S1P3 receptor | Q99500 | 0.27% of 170,000 active | CHO S1P3 NFAT-BLA reporter, FRET fluorescence, antagonist mode | inhibition, % at 4.98 µM;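 active means inhibition above the plate cutoff, the mean inhibition of test wells on that plate plus 3 SD, cut at about 28% in these data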;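 further: cells challenged with S1P at its EC80 of 0.8 µM; blue over green emission ratio from cleaved BLA substrate after 4 h stimulation; 0% = S1P-stimulated wells and 100% = unstimulated DMSO-only wells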
Target sequence (Q99500 whole entry, looked up): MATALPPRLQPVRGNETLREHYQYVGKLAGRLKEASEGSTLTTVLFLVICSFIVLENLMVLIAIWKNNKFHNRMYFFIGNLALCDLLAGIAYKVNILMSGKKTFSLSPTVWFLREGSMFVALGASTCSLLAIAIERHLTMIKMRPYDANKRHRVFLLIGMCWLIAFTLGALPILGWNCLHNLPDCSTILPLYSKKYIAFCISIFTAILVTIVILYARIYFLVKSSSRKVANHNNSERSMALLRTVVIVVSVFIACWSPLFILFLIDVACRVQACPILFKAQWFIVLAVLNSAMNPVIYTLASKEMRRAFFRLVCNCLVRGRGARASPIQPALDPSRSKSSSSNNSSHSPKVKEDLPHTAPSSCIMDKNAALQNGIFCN
S1P4 antag: antagonists of human S1P4 receptor; O95977; S1P4-expressing cells, antagonist mode, reporter read-out; inhibition, % at 4.98 µM; 0.26% of 220,000 active; in the data active means inhibition above about 29%;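 further: 0% = wells stimulated with agonist and 100% = vehicle wells without agonist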
Ins promoter up: MIN6 insulin promoter up-regulation; AID 1625; MIN6 insulin promoter-GFP reporter, high-content imaging; stronger effect = higher value; z-score at 5 µM; 0.3% of 190,000 active;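 active means z-score above 3 at 5 µM with at least 500 cells counted in the well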
S1P4 agonist: human S1P4 receptor agonism | activation, % at 4.98 µM | S1P4-expressing cell line, agonist reporter assay | 0.35% of 220,000 active; in the data active means activation above about 11%;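 further: 0% = DMSO vehicle and 100% = reference agonist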
S1P3 antag-2: human S1P3 receptor antagonism, confirmation; 30% of 240 active; shares compounds with S1P3 antag-1; CHO S1P3 NFAT-BLA reporter, FRET, antagonist mode; inhibition, % at 4.98 µM;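 active means inhibition above the hit threshold that was computed for the earlier primary screen, cut at about 30% in these data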;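 further: 0% = S1P-stimulated wells and 100% = unstimulated DMSO-only wells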
Starred values were filed as active, the others as inactive.

How did Cc1[nH]c2ccccc2c1/C=N/Nc1ccc([N+](=O)[O-])cc1 do in these assays?
Hsp70 act: 0; S1P3 antag-1: 40*; S1P4 antag: -9; S1P4 agonist: -2; S1P3 antag-2: 28

Results for O=C(COC(=O)CCN1C(=O)/C(=C\C=C\c2ccccc2)SC1=S)Nc1cc(F)ccc1F ?
Hsp70 act: 0; S1P3 antag-1: 14; S1P4 antag: 5; Ins promoter up: 1.2; S1P4 agonist: 3

How did CC(Oc1ccccc1Cl)C(=O)N1CCOCC1 (stereo not given) do in these assays?
Insulin prom inh: 16; Hsp70 act: 0; S1P3 antag-1: 46*; S1P4 antag: -4; Ins promoter up: 0.22; S1P4 agonist: 2; S1P3 antag-2: -19

What do the screens show for `CC(C)c1ccc(NCCC(=O)c2cccs2)cc1`?
Insulin prom inh: 9; Hsp70 act: 0; S1P3 antag-1: 30*; S1P4 antag: -1; Ins promoter up: 0.33; S1P4 agonist: -2; S1P3 antag-2: 4

Results for COc1ccccc1NC(=O)c1ccc(NC(=O)COC(=O)C2CCCO2)cc1 (stereo not given) ?
Hsp70 act: 0; S1P3 antag-1: 30*; S1P4 antag: -1; Ins promoter up: 0.47; S1P4 agonist: 1; S1P3 antag-2: -10

What do the screens show for `COc1ccc(-c2[nH]ncc2N=Nc2cc(C)cc(C)c2)cc1`?
Hsp70 act: 0; S1P3 antag-1: 38*; S1P4 antag: -24; Ins promoter up: -0.53; S1P4 agonist: 1; S1P3 antag-2: 12

What do the screens show for `COC(=O)c1cc(-c2ccc(Cl)cc2Cl)n[nH]1`?
Insulin prom inh: 78*; Hsp70 act: 0; S1P3 antag-1: 2; S1P4 antag: -7; Ins promoter up: -0.27; S1P4 agonist: -1

Results for CC(=O)c1sc(Nc2nc(C)cc(C)n2)nc1C ?
Insulin prom inh: 7; Hsp70 act: 0; S1P4 antag: -30; Ins promoter up: 0.75; S1P4 agonist: -4

Results for CC(=O)Nc1ncc(Cc2cccc(Cl)c2)s1 ?
Hsp70 act: 0; S1P3 antag-1: 28*; S1P4 antag: 6; S1P4 agonist: -2; S1P3 antag-2: 5

Results for CCn1c(=O)c2cc(C(=O)N(C)c3ccc(OC)cc3OC)sc2c2ccccc21 ?
S1P3 antag-1: 13; S1P4 antag: -3; Ins promoter up: -0.44; S1P4 agonist: -1

What do the screens show for `Cc1occc1-c1nnc(SCC(=O)NCc2ccc3c(c2)OCO3)n1CC(C)C`?
Hsp70 act: -1; S1P3 antag-1: -13; S1P4 antag: -20; Ins promoter up: -0.47; S1P4 agonist: -1

What do the screens show for `COCCn1c(N)c(C(=S)NC(=O)c2cccs2)c(=O)[nH]c1=O`?
S1P3 antag-1: -21; S1P4 antag: 6; S1P4 agonist: -1

Results for O=C(COC(=O)CCCOc1ccc(Cl)cc1Cl)Nc1cccc(Cl)c1 ?
Insulin prom inh: -160; Hsp70 act: 0; S1P3 antag-1: 43*; S1P4 antag: -27; Ins promoter up: -0.03; S1P4 agonist: 1; S1P3 antag-2: -26

How did Cc1ccc(N2C(=O)N(CC(=O)c3cc(C)ccc3C)C(=O)C2C)cc1 (stereo not given) do in these assays?
Hsp70 act: 0; S1P3 antag-1: -3; S1P4 antag: -19; Ins promoter up: 0.64; S1P4 agonist: 8

What do the screens show for `Nc1ccc2nc3c(=O)n(C4CCCCC4)c(=O)[nH]c3nc2c1`?
S1P3 antag-1: 30*; S1P4 antag: 26; Ins promoter up: 2.6; S1P4 agonist: -2; S1P3 antag-2: 13

How did O=C1c2cccc3c(N4CCCCC4)ccc(c23)C(=O)N1c1ccccc1O do in these assays?
Hsp70 act: 0; S1P3 antag-1: 48*; S1P4 antag: 18; S1P4 agonist: -2; S1P3 antag-2: 33*

Results for Cc1ccc(-c2cn3nc(-c4ccccc4)c(-c4ccccc4)nc3n2)cc1 ?
S1P3 antag-1: 50*; S1P4 antag: 14; S1P4 agonist: 0; S1P3 antag-2: 9

How did CC1=NNC(=O)C1CCC(=O)N/N=C/c1ccc(C)cc1 (stereo not given) do in these assays?
S1P3 antag-1: -4; S1P4 antag: 11; Ins promoter up: 3.3*; S1P4 agonist: -1

Results for Cc1ccccc1CC1(CO)CCCN(C(=O)c2ccccc2Cl)C1 (stereo not given) ?
Hsp70 act: 0; S1P3 antag-1: -21; S1P4 antag: -10; S1P4 agonist: 1

What do the screens show for `O=C(CCC1CCCC1)Nc1ccc([N+](=O)[O-])cn1`?
Insulin prom inh: 3; Hsp70 act: 0; S1P3 antag-1: 32*; S1P4 antag: 0; Ins promoter up: 0.14; S1P4 agonist: 0; S1P3 antag-2: -2

How did Cc1cc(NC(=O)C2C3C(=O)N(Cc4ccc(Cl)cc4)C(C(=O)NC4CCCCC4)C34C=CC2(C)O4)no1 (stereo not given) do in these assays?
Insulin prom inh: -22; Hsp70 act: 0; S1P4 antag: -18; Ins promoter up: -0.72; S1P4 agonist: 1

How did Fc1ccccc1-c1nc2ccccc2[nH]1 do in these assays?
Hsp70 act: 0; S1P3 antag-1: 3; S1P4 antag: 1; Ins promoter up: -0.01; S1P4 agonist: 0

How did Cc1nc(-c2cccc(NS(C)(=O)=O)c2)cs1 do in these assays?
Hsp70 act: 0; S1P4 antag: 12; S1P4 agonist: 1

What do the screens show for `O=C(Nc1ccc(F)cc1)C(Cc1ccccc1)n1cccc1` (stereo not given)?
S1P3 antag-1: 36*; S1P4 antag: -11; Ins promoter up: -0.51; S1P4 agonist: 1; S1P3 antag-2: 10

How did Cc1ccccc1NC(=O)C(NC1CCCCC1)C(C)C (stereo not given) do in these assays?
Hsp70 act: 0; S1P3 antag-1: 0; S1P4 antag: -2; Ins promoter up: -0.47; S1P4 agonist: 1

Results for COc1ccc2[nH]c3c(N4CCc5ccccc5C4)ncnc3c2c1 ?
S1P3 antag-1: 31*; S1P4 antag: 1; S1P4 agonist: 0; S1P3 antag-2: 25

How did COc1nc(-c2ccc(Cl)cc2)ccc1-c1noc(-c2ccncc2)n1 do in these assays?
Insulin prom inh: 59; Hsp70 act: 0; S1P3 antag-1: -6; S1P4 antag: 15; S1P4 agonist: 1

What do the screens show for `CCCC[C@@H]1C[C@H]1[C@@H](NC(=O)c1cccs1)c1ccc(Cl)cc1`?
Insulin prom inh: 20; Hsp70 act: 0; S1P3 antag-1: 48*; S1P4 antag: 9; Ins promoter up: -0.46; S1P4 agonist: 1; S1P3 antag-2: 69*

Results for COc1ccc(C2CC(c3ccc4ccccc4c3)=NN2C(=O)CNC2CCCCC2)cc1 (stereo not given) ?
Insulin prom inh: 7; Hsp70 act: 0; S1P3 antag-1: -11; S1P4 antag: 5; Ins promoter up: -0.75; S1P4 agonist: -1

High-throughput results: PubChem BioAssay, several laboratories
